{"source": "PubChem BioAssay AID624465", "about": "(National Center for Advancing Translational Sciences (NCATS), 2012)", "note": "The campaign covered roughly 360,000 compounds. About 300 (0.083%) were called active. Only a selection was taken, and actives are over-represented in it overall. Values without a mark were called inactive. Cut-off read from the data, not from the text of the source: active = activation above about 40%; inconclusive = between about 15% and that limit; inactive = weaker than that.", "data": [{"target": "D(2) dopamine receptor (Homo sapiens) (UniProt P14416)", "sequence (P14416 whole entry, looked up)": "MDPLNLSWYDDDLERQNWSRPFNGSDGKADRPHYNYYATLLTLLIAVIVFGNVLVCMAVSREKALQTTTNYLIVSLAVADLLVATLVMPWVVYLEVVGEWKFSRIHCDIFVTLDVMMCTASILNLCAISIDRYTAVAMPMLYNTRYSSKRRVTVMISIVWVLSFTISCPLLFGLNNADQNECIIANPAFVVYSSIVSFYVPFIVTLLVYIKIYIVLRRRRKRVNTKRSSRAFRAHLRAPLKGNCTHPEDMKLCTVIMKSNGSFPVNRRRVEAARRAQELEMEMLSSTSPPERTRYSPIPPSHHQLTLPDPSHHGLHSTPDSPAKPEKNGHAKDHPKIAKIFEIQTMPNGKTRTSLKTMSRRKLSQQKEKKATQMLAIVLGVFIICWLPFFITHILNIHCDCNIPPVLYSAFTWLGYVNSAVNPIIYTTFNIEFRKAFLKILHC", "test": "Beta-Arrestin HTS for Positive Allosteric Modulators of the Human D2 Dopamine Receptor: Agonists", "details": "DiscoveRx PathHunter D2 beta-arrestin, luminescence, 90 min; hits give high values; 100% = 57 uM dopamine signal", "in_short": "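DiscoveRx PathHunter D2 beta-arrestin cells (2,100/well) attached overnight, then compound-stimulated 90 min at 37 C in HBSS/10 mM HEPES/0.1% Tween-20 buffer; beta-galactosidase complementation read by luminescence after 1 h at ambient temperature. Dopamine 57 uM final (EC100) as control.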", "values": [{"smiles": "O=c1ccc(-c2ccc(S(=O)(=O)Nc3ccccc3)o2)n[nH]1", "activation": "-1.56%"}, {"smiles": "COc1cc([N+](=O)[O-])cc([N+](=O)[O-])c1NC(=O)N1CCOCC1", "activation": "5.63%"}, {"smiles": "O=C1CSC(=O)N1CCOCCN1C(=O)CSC1=O", "activation": "-0.569%"}, {"smiles": "CC1CC(C)CN(C(=O)COC(=O)c2ccc3ncsc3c2)C1", "note": "(stereo not given)", "activation": "0.233%"}, {"smiles": "CCOc1ccc(Nc2nc(Cc3nnc(SCC(=O)c4ccc(C)cc4)o3)cs2)cc1", "activation": "0.605%"}, {"smiles": "C/C(=N/Nc1nc(-c2ccccc2)c(CC(=O)O)s1)c1ccccc1", "activation": "-4.03%"}, {"smiles": "CCCCC(=O)N(C)c1c(CC)nc2c(OCc3ccc(S(C)(=O)=O)cc3)cccn12", "activation": "-2.46%"}, {"smiles": "Cc1ccc(C(=O)NC2CCCC(C)C2C)cc1S(=O)(=O)N1CCCCC1", "note": "(stereo not given)", "activation": "-2.55%"}, {"smiles": "CNC(=O)c1csc(Cc2c(Cl)sc3ccc(Cl)cc23)n1", "activation": "4.37%"}, {"smiles": "CCCCN1C(=O)C(CC(=O)NC(c2ccccc2)c2ccccc2)CC(C(=O)N2CCOCC2)=C1C", "note": "(stereo not given)", "activation": "-7.35%"}, {"smiles": "COc1ccc(CC(=O)NC(C)c2ccc(Cl)c(Cl)c2)cc1S(=O)(=O)N1CCOCC1", "note": "(stereo not given)", "activation": "-3.32%"}, {"smiles": "CCOc1ccc(Oc2nc(C)cc(OC)n2)nn1", "activation": "-3.16%"}, {"smiles": "O=C(Cn1nc([N+](=O)[O-])nc1Br)NC1CCCCC1", "activation": "6.2%"}, {"smiles": "CN1C(=O)/C(=C/C=C2\\SCCN2C)OC1=S", "activation": "-3.31%"}, {"smiles": "CC(=O)Nc1cccc(/C(C)=N/NC(=O)c2c(-c3ccccc3Cl)noc2C)c1", "activation": "-0.376%"}, {"smiles": "COc1ccc(C2=Nc3ccccc3NC(=O)C2N(C(=O)c2cc3ccccc3[nH]2)c2ccccc2)cc1", "note": "(stereo not given)", "activation": "2.65%"}, {"smiles": "CCCCNC(=O)c1nc(C2CCN(S(=O)(=O)c3ccc(F)c(F)c3)CC2)oc1-c1cccc(C(F)(F)F)c1", "activation": "-1.93%"}, {"smiles": "COc1ccc(C(=O)O/N=C(\\N)c2ccccn2)cc1[N+](=O)[O-]", "activation": "42.1% (active)"}, {"smiles": "O=C(CN1CCOCC1)Nc1c2c(nc3c1CCC3)CCC2", "activation": "-3.04%"}, {"smiles": "CCC1C(C#N)=C(SC)NC2=C1C(=O)CC(C)(C)C2", "note": "(stereo not given)", "activation": "-0.142%"}, {"smiles": "CC(=O)NC(c1ccccc1)c1nc(-c2cccc(C(C)C)c2)cs1", "note": "(stereo not given)", "activation": "1.91%"}, {"smiles": "Cn1nc(C(=O)OCC(=O)N(Cc2ccccc2)C(C)(C)C)c2ccccc2c1=O", "activation": "-5.43%"}, {"smiles": "CC(NC(=O)CNC(=O)Cc1cccc2ccccc12)c1ccc(S(N)(=O)=O)cc1", "note": "(stereo not given)", "activation": "-2.38%"}, {"smiles": "O=C1c2ccccc2C(=O)N1CCC(O)C[N+](=O)[O-]", "note": "(stereo not given)", "activation": "-2.92%"}, {"smiles": "CC(=O)c1nn(-c2ccccc2)c(=Nc2ccccc2)cc1C", "activation": "-5.64%"}, {"smiles": "c1cnc(N2CCN(c3ccc4ccccc4n3)CC2)nc1", "activation": "-9.01%"}, {"smiles": "O=C1C=CN2CCCC2CC1", "note": "(stereo not given)", "activation": "-2.65%"}, {"smiles": "CCCN(CCc1ccccc1)C1CCc2c(O)cccc2C1", "note": "(stereo not given)", "activation": "56.1% (active)"}, {"smiles": "O=C1N(c2ccccc2)C(=Nc2ccccc2)SC12CC2", "activation": "-5.55%"}, {"smiles": "CC1=CC=CN2C1=NC(=O)CC2(C)C(=O)N(CC(=O)NC1CCCC1)c1ccccc1C", "note": "(stereo not given)", "activation": "4.24%"}, {"smiles": "Cc1ccccc1-c1nc(CS(=O)(=O)CC(=O)N2CCc3ccccc3C2)c(C)o1", "activation": "-4.35%"}, {"smiles": "COP1(=O)C[C@@H](O)[C@@H](O)[C@@H](COCc2ccccc2)O1", "note": "(stereo not given in full)", "activation": "0.955%"}, {"smiles": "OC[C@@H]1CN(Cc2cccs2)C[C@H](n2cnc3c(Nc4ccccc4)ncnc32)O1", "activation": "-3.6%"}, {"smiles": "CCC(C)(C)n1nnnc1CN1CCN(c2nc3ccc(C)cc3cc2C#N)CC1", "activation": "-5.17%"}, {"smiles": "Cc1ccc(CN2CCN(/N=C/c3ccco3)CC2)c(C)c1", "activation": "-3.14%"}, {"smiles": "C/C(=N\\Nc1cccc(C(=O)O)c1)c1ccc2c(c1)Nc1ccccc1S2", "activation": "41.5% (active)"}, {"smiles": "CCC(=O)c1c[nH]c(C(=O)NCC2CCCO2)c1", "note": "(stereo not given)", "activation": "-0.182%"}, {"smiles": "CNC[C@@H]1Oc2c(NS(C)(=O)=O)cccc2C(=O)N([C@@H](C)CO)C[C@H]1C", "activation": "-2.2%"}, {"smiles": "Cc1nc(-c2ccc(F)cc2)c(CC(=O)N(C)CC(=O)Nc2c(C)cccc2C)s1", "activation": "0.938%"}, {"smiles": "CCCCN1C(=O)C(=O)N(CC(=O)Nc2cccc(C(C)=O)c2)C1=O", "activation": "-3.6%"}, {"smiles": "O=C(Cn1c(-c2ccc(Cl)cc2)noc1=O)N1CCN(c2ccccc2F)CC1", "activation": "3.21%"}, {"smiles": "CC(C)c1cccc(-c2csc(C(O)c3ccccc3)n2)c1", "note": "(stereo not given)", "activation": "5.04%"}, {"smiles": "CN(CCc1ccccn1)C1CCCN(S(=O)(=O)c2ccccc2Cl)C1", "note": "(stereo not given)", "activation": "4.32%"}, {"smiles": "COc1ccc(C(=O)NNC(=O)c2cnccn2)cc1[N+](=O)[O-]", "activation": "4.81%"}, {"smiles": "Cc1ccc(Sc2cc(N3CCOCC3)nc(-c3ccccc3)n2)cc1", "activation": "2.6%"}]}]}
